We go through eight molecules from PubChem BioAssay (NCI).

This is part of a sample that, as a whole, favours compounds with a hit. Of some 83,000 tested, about 20% had one in any assay.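 Growth was measured after 48 h exposure to one concentration of compound in 96-well plates. Values under 10 count as active.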 Values without a mark were called inactive. Activity calls are given as the source filed them.

Among the test systems are HCT-15 colon; HT29 colon; SNB-75 CNS; SNB-19 CNS; U251 CNS; SK-MEL-5 melanoma; UACC-62 melanoma; LOX IMVI melanoma; SK-MEL-28 melanoma; SK-MEL-2 melanoma; EKVX NSCLC; SN12C renal; UO-31 renal; TK-10 renal; ACHN renal; CAKI-1 renal; A498 renal; CCRF-CEM leukemia; MOLT-4 leukemia; PC-3 prostate.
Common to all, as to experiment: NCI-60 one-dose screen, 48 h (100 = growth as untreated, 0 = no growth, -100 = all killed)
Common to all, as to conditions: 10 µM unless noted

On to `COc1cc(-c2nc3occn3c2-c2ccnc(NCCCNS(=O)(=O)c3ccccc3)n2)ccc1F`, for which the growth with HCT-15 colon was 37.5%; with HT29 colon, 16.7%; in the assay with SNB-75 CNS it was 102%; in the assay on SNB-19 CNS it was 78.2%; with U251 CNS, 73.4%; in the assay with SK-MEL-5 melanoma, -22.4% (active). The growth was 4.35% (active) in the assay on UACC-62 melanoma; 31.5% in the assay on LOX IMVI melanoma; 38% in the assay on SK-MEL-28 melanoma; 34.2% with SK-MEL-2 melanoma; 44.7% with EKVX NSCLC; 44% in the assay with SN12C renal. Also, the growth with UO-31 renal is 11.5%; with TK-10 renal it was 49.5%; in the assay with ACHN renal, 37.3%; in the assay with CAKI-1 renal, 29.7%; with A498 renal, 57.1%; with CCRF-CEM leukemia, 17.3%. For the same molecule, in the assay with MOLT-4 leukemia, the growth was 11%.

With `COc1cc(N2C(=O)[C@H](c3ccccc3)C2c2ccc(SC)cc2)cc(OC)c1OC` (stereo not given in full), the growth was 1.35% (active) in the assay on HCT-15 colon; -9.59% (active) in the assay with HT29 colon; 69.4% in the assay with SNB-75 CNS; 30.8% in the assay on SNB-19 CNS; 7.35% (active) in the assay with U251 CNS; 17.7% with PC-3 prostate. The growth in the assay with SK-MEL-5 melanoma is -20.7% (active); with LOX IMVI melanoma, 13.4%; in the assay on SK-MEL-28 melanoma it was 60.9%; in the assay on SK-MEL-2 melanoma, 31.1%; in the assay on EKVX NSCLC it was 33.7%; in the assay on SN12C renal, 24.3%. The growth is 32.5% in the assay with UO-31 renal; 50.9% with TK-10 renal; 30.2% in the assay with ACHN renal; 21.3% in the assay with CAKI-1 renal; -4.14% (active) with A498 renal; 5.22% (active) in the assay with CCRF-CEM leukemia. In addition, the growth in the assay on MOLT-4 leukemia was 2.92% (active).

For the molecule `Cn1cc(C(=O)c2nc(-c3c[nH]c4ccc(Br)cc34)no2)c2cc(Br)ccc21`, the growth in the assay on HCT-15 colon is 56.1%; with HT29 colon, 44%; with SNB-75 CNS, 73.7%; in the assay on SNB-19 CNS, 86.2%; in the assay with U251 CNS, 52%; in the assay with SK-MEL-5 melanoma, 83.4%. Moreover, the growth with UACC-62 melanoma was 86.1%; in the assay with LOX IMVI melanoma, 78.3%; in the assay with SK-MEL-28 melanoma, 92%; in the assay on SK-MEL-2 melanoma, 109%; in the assay with EKVX NSCLC it was 60.5%; in the assay on SN12C renal, 80.1%. Further, the growth with UO-31 renal was 67%; in the assay with TK-10 renal, 99.9%; in the assay on ACHN renal, 80.9%; in the assay on CAKI-1 renal it was 67.4%; in the assay on A498 renal, 106%; in the assay with CCRF-CEM leukemia, 45.6%. The growth in the assay on MOLT-4 leukemia was 85%.

On to `Fc1ccc(CNc2c3ccccc3nc3ccccc23)cc1`, for which the growth is 17.6% in the assay with HCT-15 colon; 16.1% with HT29 colon; 42.1% with SNB-75 CNS; 32.4% in the assay with SNB-19 CNS; 25.9% in the assay on U251 CNS; 26.9% with PC-3 prostate. The growth in the assay on SK-MEL-5 melanoma is 42.5%; in the assay on LOX IMVI melanoma, 9.43% (active); in the assay with SK-MEL-28 melanoma it was 68.2%; in the assay with EKVX NSCLC, 35.6%; in the assay on SN12C renal, 25.7%; in the assay with UO-31 renal it was 13.5%. Also, the growth is 30.2% with TK-10 renal; 12.5% in the assay with ACHN renal; 25.5% in the assay on CAKI-1 renal; -1.77% (active) with A498 renal; 26% in the assay on CCRF-CEM leukemia; 8.68% (active) in the assay on MOLT-4 leukemia.

For `COc1ccc(NC(=O)c2ccc(C(=O)Nc3ccc(OC)cc3OC)cc2)c(OC)c1`, the growth is 81.4% in the assay on HCT-15 colon; 90% in the assay on HT29 colon; -39.3% (active) with SNB-75 CNS; 50.9% with SNB-19 CNS; 46.3% in the assay on U251 CNS; 96.7% in the assay on SK-MEL-5 melanoma. Besides, the growth was 73.8% in the assay on UACC-62 melanoma; 71.8% in the assay with LOX IMVI melanoma; 101% in the assay on SK-MEL-28 melanoma; 80.4% in the assay with SK-MEL-2 melanoma; 73.7% in the assay with EKVX NSCLC; 65% with SN12C renal. In addition, the growth with UO-31 renal was 52.4%; with TK-10 renal it was 69.7%; with ACHN renal it was 71.9%; in the assay on CAKI-1 renal it was 68.1%; in the assay on A498 renal it was 58.6%; in the assay on CCRF-CEM leukemia it was 90%. Also, the growth with MOLT-4 leukemia is 94.3%.

Take `Cc1ccc(C)c2c1C(O)(C#Cc1ccccc1)c1ccccc1C2(O)C#Cc1ccccc1` (stereo not given): the growth in the assay on HCT-15 colon was 27.7%; in the assay on HT29 colon, 38.9%; with SNB-75 CNS, 48.3%; in the assay with SNB-19 CNS, 70.4%; with U251 CNS, 34.3%; in the assay on SK-MEL-5 melanoma, 36.8%. For the same molecule, the growth was 53.4% in the assay with UACC-62 melanoma; 42.5% in the assay on LOX IMVI melanoma; 80.4% in the assay on SK-MEL-28 melanoma; 15.9% with SK-MEL-2 melanoma; 38.5% in the assay on EKVX NSCLC; 19.6% with UO-31 renal. Besides, the growth in the assay with TK-10 renal was 58.8%; with ACHN renal, 49.7%; in the assay with CAKI-1 renal it was 71.9%; in the assay on A498 renal, 69.2%; with CCRF-CEM leukemia, 27.5%; in the assay with MOLT-4 leukemia, 19.5%.

Take `O=c1[nH]cnc2c1C(c1ccc(Br)cc1)c1sc3c(F)cccc3c1O2` (stereo not given): the growth with HCT-15 colon is 99.2%; with HT29 colon, 104%; in the assay on SNB-75 CNS it was 85.1%; in the assay on SNB-19 CNS it was 91.8%; in the assay with U251 CNS it was 95.9%; with SK-MEL-5 melanoma, 98.7%. For the same molecule, the growth was 82.5% in the assay on UACC-62 melanoma; 99.2% with LOX IMVI melanoma; 105% with SK-MEL-28 melanoma; 110% in the assay on SK-MEL-2 melanoma; 90.9% with EKVX NSCLC; 98.3% in the assay on SN12C renal. In addition, the growth in the assay with UO-31 renal is 76%; in the assay with TK-10 renal, 107%; with ACHN renal, 95.1%; in the assay with CAKI-1 renal it was 82.1%; in the assay on A498 renal, 104%; with CCRF-CEM leukemia, -50.7% (active). In addition, in the assay with MOLT-4 leukemia, the growth was 37%.

For `N=c1sc(Cc2cc(Cl)ccc2Cl)cn1CC(=O)c1ccccc1`, the growth was 23.5% with HCT-15 colon; 16.1% in the assay on HT29 colon; 5.16% (active) in the assay with SNB-75 CNS; 63.6% in the assay with SNB-19 CNS; 40.4% in the assay with U251 CNS; 37.3% with SK-MEL-5 melanoma. For the same molecule, the growth with UACC-62 melanoma is 17.1%; in the assay with LOX IMVI melanoma, 25.1%; in the assay on SK-MEL-28 melanoma, 58.5%; with SK-MEL-2 melanoma it was 61.6%; in the assay on EKVX NSCLC it was 54.4%; with SN12C renal it was 63%. Also, the growth is 43.9% in the assay with UO-31 renal; 61.3% with TK-10 renal; 37.3% in the assay on ACHN renal; 21.1% in the assay with CAKI-1 renal; 49% with A498 renal; 60% in the assay with CCRF-CEM leukemia. Moreover, the growth in the assay on MOLT-4 leukemia was 49.8%.
